Test results from PubChem BioAssay (NCI).
Compounds without any hit were thinned out: in the full panel of roughly 83,000, 20% have a hit.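 Activity criterion: percent growth below 10, measured after cells in 96-well plates were exposed to a single compound concentration for 48 hours.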 Unmarked numbers belong to inactive results. Calls of active or inactive are those of the source.

Columns and labels:
Test in all cases: NCI-60 one-dose screen, 48 h (100 = growth as untreated, 0 = no growth, -100 = all killed)
Conditions in all cases: 10 µM unless noted
[1] = system: BT-549 breast
[2] = system: SW-620 colon
[3] = system: MCF7 breast
[4] = system: HCT-116 colon
[5] = system: HCC-2998 colon
[6] = system: KM12 colon
[7] = system: MDA-MB-435 melanoma

Row | Compound | growth [1] | growth [2] | growth [3] | growth [4] | growth [5] | growth [6] | growth [7]
1 | Cc1ccc(Nc2nc(N)nc(CSCC(=O)NN)n2)cc1 | 93.6% | 98.9% | 94.3% | 103% | 109% | 98.1% | 
2 | CCN1C(=O)N(CC)C2C1NN=c1s/c(=C\c3cccs3)c(=O)n12 (configuration not stated) | 19.8% | 20.9% | 19.9% | 15.4% | 21% | 19.8% | -31.8% (active)
3 | O=c1oc2ccccc2c(Cl)c1Cl |  | 48.9% | 34% | 32.5% | 93.1% | 83.6% | 52%
4 | COc1cc(C2NC(=O)c3ccccc3N2)ccc1OCCCCCOc1c(OC)cc(C2=NOC(c3cc(OC)c(OC)c(OC)c3)C2)cc1OC (configuration not stated) | 1.13% (active) | 92.8% | 32.3% | 60% | 80.5% | 91.2% | 23.3%
5 | CC(=O)OC1CCC2(C)C(=CC3C4CCC(=O)C4(C)CCC32)C1 (configuration not stated) | 95.9% | 104% | 97.6% | 100% | 102% | 107% | 
6 | O=C(N/N=C/C=C/c1ccc([N+](=O)[O-])o1)c1cc2ccccc2cc1O | -9.91% (active) | -75.6% (active) | -61.3% (active) | -92.8% (active) | -100% (active) | -67.3% (active) | -24.2% (active)
7 | Cc1ccc(C2SCC(=O)N2Cc2ccccc2)cc1 (configuration not stated) | 99% | 107% |  | 94.2% | 90.7% | 102% | 95.4%
8 | Cc1c2c(c(C)c3c1oc1cc(O)ccc13)C(=O)N(CCN1CCCCC1)C2=O | 97.7% | 67.8% | 90.3% | 67.4% | 93.6% | 83.9% | 93.3%
9 | COc1ccc2c(c1)C(=O)/C(=C/c1ccc(OCC(=O)Nc3nccs3)cc1)O2 | -84.2% (active) | -24% (active) | 59.8% | 15.6% | 113% | 21.3% | 92.5%
10 | Cc1cc(NCc2cc(Nc3ccnc4cc(Cl)ccc34)ccc2F)nc(N2CCSCC2)n1 | 46.6% | -14.1% (active) | 0.0561% (active) | -29.1% (active) | 3.4% (active) | 14.9% | -70.4% (active)
11 | O=S(=O)(NCCCNc1cc(-c2c(-c3cccc(O)c3)nc3sccn23)ccn1)c1cccc(Cl)c1 | 21.5% | 48.4% | 55.5% | 33.5% | 58.2% | 32.4% | 27.4%
12 | O=C1OC(c2nc3ccccc3s2)=C/C1=C\c1ccc(O)cc1 | 111% | 94.4% | 100% | 99.8% | 108% | 95% | 102%
13 | Cc1nn(-c2ccccc2)c(Oc2ccc(Cl)cc2)c1/C=N\N=c1/sc2ccccc2n1C | 84.1% | 77.8% | 85% | 73.2% | 103% | 94.6% | 97.2%
14 | N#Cc1c(-c2ccccn2)[nH]c(=S)[nH]c1=O | 102% | 105% | 95.1% | 94.8% | 106% | 102% | 99.8%
15 | Cc1cccc(-c2nc(N(C)c3ccc4ncsc4c3)c3ccccc3n2)n1 | 87.1% | 57.9% | 45% | 65.2% | 84.2% | 55.4% | -3.29% (active)
16 | COCN1CCC2N(COC)CCC3N(COC)CCC1N23 (configuration not stated) | 108% | 114% | 99.4% | 101% | 100% | 106% | 110%
17 | Cc1ccc(Cl)cc1NC(=O)c1cc2ccccc2cc1O | -15.6% (active) | -1.12% (active) | -21.5% (active) | -10.7% (active) |  | -29.4% (active) | -7.31% (active)
18 | O=C(CC(SCc1ccccc1)c1ccccc1)c1ccccc1 (configuration not stated) | 94% | 83.5% | 14.6% | 37.2% | 99.9% | 84.8% | 84.6%
19 | O=C1/C(=C/c2ccc(F)cc2)C=C(c2ccccc2)N1CCc1ccccc1 |  | 70% | 50.4% | 29.4% | 85% | 62.2% | 65.4%
20 | O=C(Nc1ccccc1-c1nc2ccccc2c(=O)[nH]1)c1cc2ccccc2[nH]1 | 85.3% | 94.2% | 68% | 83.5% | 104% | 88.2% | 106%
21 | CC(C)C(=O)Nc1n[nH]c2cc(-c3cccc(NS(=O)(=O)C4CC4)c3)ccc12 | 42.3% | 74.5% | 33.2% | 52.5% | 83.4% | 61.3% | 12.9%
22 | N#C/C(=C\c1ccc2c(c1)OCO2)n1nnc2cc(F)c(F)cc21 | 60% | 44.3% | 44.4% | 47% | 105% | 47.4% | 3.37% (active)
23 | COc1ccc(Cl)cc1NC(=O)C(Br)C(Br)C(=O)O (configuration not stated) |  | 8.71% (active) | 23.8% | 8.19% (active) | 38.6% | 83.2% | 34.2%
24 | Cc1nc2ccccc2c(/C=C/c2ccc(Cl)cc2)c1C(=O)/C=C/c1ccc(F)cc1 | 13.9% | -19.6% (active) | 17.6% | -70.5% (active) | -67.3% (active) | 21.2% | -21.3% (active)
25 | O=C1Nc2ccccc2/C1=C/c1cn(C(=O)c2ccc(Cl)cc2)c2ccccc12 | 96.4% | 102% | 59.1% | 91.6% |  | 40.9% | 110%
